# Laboratory results published in PubChem BioAssay (NCATS).
# Values joined by “and” are separate entries in the source; they are usually repeats but may differ in a detail not shown here. Identical values can stand only once. Records with an inconclusive call do not appear. Entries that show only a call come without a potency. Active and inactive are the calls of the source. Calls come from the whole dose curve; as a rule, active = well fitted curve in the direction sought with a large enough effect; inconclusive = small, poorly fitted or top-dose-only effect, or another doubt; inactive = no such curve, though single readings can be large; an effect the other way counts as inactive or inconclusive.
# Experiments:
# AA1029 = assay: qHTS profiling for inhibitors of Plasmodium falciparum proliferation (AID 504749); note: nearly all actives have a fitted effect of over 60% in size; note: potency is the fitted concentration of half-maximal effect; conditions: P. falciparum in erythrocytes, SYBR Green DNA, 72 h; series mostly up to 28.7 µM
# Summary of the method: (§1)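 SYBR Green fluorescence (ex 485 nm, em 535 nm) reports parasite DNA after 72 h compound exposure of infected red cells at 0.3% parasitemia, 2.5% hematocrit; signal normalized to 0.29 uM artemisinin and vehicle wells.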
# ATS189 = assay: as above; conditions: P. falciparum in erythrocytes, SYBR Green DNA, 72 h; series mostly up to 28.7 µM
# Summary of the method: as §1
# CP191 = assay: as above; conditions: P. falciparum in erythrocytes, SYBR Green DNA, 72 h; series mostly up to 28.7 µM
# Summary of the method: as §1
# CP194 = assay: as above; conditions: P. falciparum in erythrocytes, SYBR Green DNA, 72 h; series mostly up to 28.7 µM
# Summary of the method: as §1
# CP217 = assay: as above; conditions: P. falciparum in erythrocytes, SYBR Green DNA, 72 h; series mostly up to 28.7 µM
# Summary of the method: as §1
# CP237 = assay: as above; conditions: P. falciparum in erythrocytes, SYBR Green DNA, 72 h; series mostly up to 28.7 µM
# Summary of the method: as §1
# CP268 = assay: as above; conditions: P. falciparum in erythrocytes, SYBR Green DNA, 72 h; series mostly up to 28.7 µM
# Summary of the method: as §1
# CP291 = assay: as above; conditions: P. falciparum in erythrocytes, SYBR Green DNA, 72 h; series mostly up to 28.7 µM
# Summary of the method: as §1
# CP297 = assay: as above; conditions: P. falciparum in erythrocytes, SYBR Green DNA, 72 h; series mostly up to 28.7 µM
# Summary of the method: as §1
# CP325 = assay: as above; conditions: P. falciparum in erythrocytes, SYBR Green DNA, 72 h; series mostly up to 28.7 µM
# Summary of the method: as §1
# Dd2 = assay: as above; conditions: P. falciparum in erythrocytes, SYBR Green DNA, 72 h; series mostly up to 28.7 µM
# Summary of the method: as §1
# JCK = assay: as above; conditions: P. falciparum in erythrocytes, SYBR Green DNA, 72 h; series mostly up to 28.7 µM
# Summary of the method: as §1
# N140 = assay: as above; conditions: P. falciparum in erythrocytes, SYBR Green DNA, 72 h; series mostly up to 28.7 µM
# Summary of the method: as §1
# P93_24 = assay: as above; conditions: P. falciparum in erythrocytes, SYBR Green DNA, 72 h; series mostly up to 28.7 µM
# Summary of the method: as §1
# PC15 = assay: as above; conditions: P. falciparum in erythrocytes, SYBR Green DNA, 72 h; series mostly up to 28.7 µM
# Summary of the method: as §1
# PC49 = assay: as above; conditions: P. falciparum in erythrocytes, SYBR Green DNA, 72 h; series mostly up to 28.7 µM
# Summary of the method: as §1
# [1] = molecular target: Cytochrome P450 2D6 (Homo sapiens) (UniProt P10635); assay: qHTS Assay for Inhibitors and Substrates of Cytochrome P450 2D6 (AID 891); note: nearly all actives have a fitted effect of over 60% in size; note: potency is the fitted concentration of half-maximal effect
# Chain of Cytochrome P450 2D6 (Homo sapiens) (P10635 whole entry, looked up): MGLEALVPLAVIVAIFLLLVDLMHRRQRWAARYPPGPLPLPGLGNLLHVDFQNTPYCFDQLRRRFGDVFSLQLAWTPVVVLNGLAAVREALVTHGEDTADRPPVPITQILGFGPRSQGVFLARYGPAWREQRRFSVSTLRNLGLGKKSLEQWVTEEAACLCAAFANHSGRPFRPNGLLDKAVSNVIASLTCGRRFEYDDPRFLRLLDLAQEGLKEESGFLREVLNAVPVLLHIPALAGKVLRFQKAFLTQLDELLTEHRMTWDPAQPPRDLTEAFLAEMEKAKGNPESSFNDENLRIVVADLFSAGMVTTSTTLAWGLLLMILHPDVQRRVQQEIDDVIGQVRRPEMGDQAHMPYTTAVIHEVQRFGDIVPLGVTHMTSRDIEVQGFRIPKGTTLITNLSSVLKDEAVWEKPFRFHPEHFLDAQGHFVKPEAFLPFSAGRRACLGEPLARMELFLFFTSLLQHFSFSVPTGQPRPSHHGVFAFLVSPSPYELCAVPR
# Summary of the method: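 Luminescent read-out of luciferin formed by 5 nM human CYP2D6 demethylating 30 uM Luciferin-ME EGE (Km level) over 60 min at room temperature after NADPH regeneration addition. Data normalized to full inhibition by 1.43 uM quinidine.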
# [2] = S16 Schwann cell viability assay (CellTiter-Glo assay) (AID 624031);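 note: native untransfected S16 rat Schwann cells; cellular ATP luminescence as a viability measure; nearly all actives have a fitted effect of over 70% in size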
# Summary of the method: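 Rat S16 Schwann cells without reporter constructs received compound or DMSO for 24 h at 37 °C under 5% CO2. Cellular ATP was then quantified by CellTiter-Glo luminescence, with vehicle wells defined as 0% activity and cell-free wells as reference.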
# TAB109 = assay: qHTS profiling for inhibitors of Plasmodium falciparum proliferation (AID 504749); note: nearly all actives have a fitted effect of over 60% in size; note: potency is the fitted concentration of half-maximal effect; conditions: P. falciparum in erythrocytes, SYBR Green DNA, 72 h; series mostly up to 12.8 µM
# Summary of the method: as §1
# CP250 = assay: as above; conditions: P. falciparum in erythrocytes, SYBR Green DNA, 72 h; series mostly up to 12.8 µM
# Summary of the method: as §1
structure (smiles),measurement,setting,value
C#CCN(C)[C@@H](C)Cc1ccccc1,Potency,AA1029,inactive
same,Potency,ATS189,inactive
same,Potency,CP191,inactive
same,Potency,CP194,inactive
same,Potency,CP217,inactive
same,Potency,CP237,inactive
same,Potency,CP268,inactive
same,Potency,CP291,inactive
same,Potency,CP297,inactive
same,Potency,CP325,inactive
same,Potency,Dd2,inactive
same,Potency,JCK,inactive
same,Potency,N140,inactive
same,Potency,P93_24,inactive
same,Potency,PC15,inactive
same,Potency,PC49,inactive
COc1ccc2c(c1OC)CN1CCc3cc4c(cc3[C@H]1C2)OCO4,Potency,[1],0.0631 µM (active)
same,Potency,[2],inactive
same,Potency,AA1029,2.51 µM (active)
same,Potency,CP297,1.81 µM (active)
same,Potency,P93_24,2.51 µM (active)
same,Potency,TAB109,2.24 µM (active)
CCC[C@@](C)(COC(N)=O)COC(=O)NC(C)C,Potency,[1],inactive
C[C@H](N)[C@@H](O)c1ccccc1,Potency,[2],inactive
same,Potency,AA1029,inactive
same,Potency,ATS189,inactive
same,Potency,CP191,inactive
same,Potency,CP194,inactive
same,Potency,CP217,inactive
same,Potency,CP237,inactive
same,Potency,CP250,inactive
same,Potency,CP268,inactive
same,Potency,CP297,inactive
same,Potency,CP325,inactive
same,Potency,Dd2,inactive
same,Potency,JCK,inactive
same,Potency,N140,inactive
same,Potency,P93_24,inactive
same,Potency,PC15,inactive
same,Potency,PC49,inactive
same,Potency,TAB109,inactive
CC(C)c1c(CN(C)[C@@H](C)Cc2ccccc2)n(C)n(-c2ccccc2)c1=O,Potency,[2],inactive
same,Potency,AA1029,inactive
same,Potency,ATS189,inactive
same,Potency,CP191,inactive
same,Potency,CP194,inactive
same,Potency,CP217,inactive
same,Potency,CP237,inactive
same,Potency,CP250,inactive
same,Potency,CP268,inactive
same,Potency,CP291,inactive
same,Potency,CP297,inactive
same,Potency,CP325,inactive
same,Potency,Dd2,inactive
same,Potency,JCK,inactive
same,Potency,N140,inactive
same,Potency,P93_24,inactive
same,Potency,PC15,inactive
same,Potency,PC49,inactive
same,Potency,TAB109,inactive
CN1CCc2cc3c(cc2[C@@H]1O)OCO3,Potency,[1],7.94 µM (active)
N[C@H]1C[C@H]1c1ccccc1,Potency,[2],inactive
same,Potency,AA1029,inactive
same,Potency,ATS189,inactive
same,Potency,CP191,inactive
same,Potency,CP194,inactive
same,Potency,CP217,inactive
same,Potency,CP237,inactive
same,Potency,CP250,inactive
same,Potency,CP268,inactive
same,Potency,CP291,inactive
same,Potency,CP297,inactive
same,Potency,CP325,inactive
same,Potency,Dd2,inactive
same,Potency,JCK,inactive
same,Potency,N140,inactive
same,Potency,P93_24,inactive
same,Potency,PC15,inactive
same,Potency,PC49,inactive
same,Potency,TAB109,inactive
CC(=O)OCC(=O)[C@@H]1CC[C@H]2[C@H]3CC[C@H]4C[C@@H](O)CC[C@]4(C)[C@@H]3C(=O)C[C@@]12C,Potency,[2],inactive
same,Potency,AA1029,inactive
same,Potency,ATS189,inactive
same,Potency,CP191,inactive
same,Potency,CP194,inactive
same,Potency,CP217,inactive
same,Potency,CP237,inactive
same,Potency,CP250,inactive
same,Potency,CP268,inactive
same,Potency,CP291,inactive
same,Potency,CP297,inactive
same,Potency,CP325,inactive
same,Potency,Dd2,inactive
same,Potency,JCK,inactive
same,Potency,N140,inactive
same,Potency,P93_24,inactive
same,Potency,PC15,inactive
same,Potency,PC49,inactive
same,Potency,TAB109,inactive
COc1cc2c(cc1OC)[C@H](C)NCC2,Potency,[1],inactive
C=C[C@H]1CN2CC[C@@H]1C[C@H]2[C@@H](O)c1ccnc2ccccc12,Potency,[1],3.16 µM (active) and 501 nM (active)
CN1CC[C@]2(C)c3cc(O)ccc3N(C)[C@@H]12,Potency,[1],25.1 µM (active)
CC[C@]1(c2cccc(O)c2)CCCCN(C)C1,Potency,[2],inactive
same,Potency,CP191,inactive
same,Potency,CP217,inactive
same,Potency,CP237,3.16 µM (active)
same,Potency,CP250,inactive
same,Potency,Dd2,3.16 µM (active)
same,Potency,JCK,inactive
same,Potency,N140,3.98 µM (active)
same,Potency,P93_24,inactive
same,Potency,PC49,inactive
same,Potency,TAB109,inactive
CCN(CC)C(=O)N[C@@H]1C[C@H]2c3cccc4[nH]cc(c34)C[C@@H]2N(C)C1,Potency,[1],0.0158 µM (active)
CC[N@+]1(C)CCC[C@@H](OC(=O)C(O)(c2ccccc2)c2ccccc2)C1,Potency,[1],5.01 µM (active)
CC[C@H]1CN2CC[C@@H]1C[C@H]2[C@@H](O)c1ccnc2ccc(OC)cc12,Potency,[1],3.16 µM (active)
C[N+]1([O-])[C@@H]2CC[C@H]1CC(OC(=O)[C@@H](CO)c1ccccc1)C2 (some centres undefined),Potency,[2],inactive
same,Potency,AA1029,inactive
same,Potency,ATS189,inactive
same,Potency,CP191,inactive
same,Potency,CP194,inactive
same,Potency,CP217,inactive
same,Potency,CP237,inactive
same,Potency,CP250,inactive
same,Potency,CP268,inactive
same,Potency,CP291,inactive
same,Potency,CP297,inactive
same,Potency,CP325,inactive
same,Potency,Dd2,inactive
same,Potency,JCK,inactive
same,Potency,N140,inactive
same,Potency,P93_24,inactive
same,Potency,PC15,inactive
same,Potency,PC49,inactive
same,Potency,TAB109,inactive
NCC[C@H](O)C(=O)N[C@H]1C[C@@H](N)[C@@H](O[C@H]2O[C@@H](CN)[C@@H](O)[C@@H](O)[C@@H]2N)[C@@H](O[C@H]2O[C@@H](CO)[C@@H](O)[C@@H]2O)[C@@H]1O,Potency,[2],inactive
same,Potency,AA1029,inactive
same,Potency,ATS189,inactive
same,Potency,CP191,inactive
same,Potency,CP194,inactive
same,Potency,CP217,inactive
same,Potency,CP237,inactive
same,Potency,CP250,inactive
same,Potency,CP268,inactive
same,Potency,CP291,inactive
same,Potency,CP297,inactive
same,Potency,CP325,inactive
same,Potency,Dd2,inactive
same,Potency,JCK,inactive
same,Potency,N140,inactive
same,Potency,P93_24,inactive
same,Potency,PC15,inactive
same,Potency,PC49,inactive
same,Potency,TAB109,inactive
Clc1ccc([C@@H](OCCN2CCCCC2)c2ccccc2)cc1,Potency,[1],0.0158 µM (active)
same,Potency,ATS189,3.16 µM (active)
same,Potency,CP217,inactive
same,Potency,CP237,inactive
same,Potency,CP250,inactive
same,Potency,CP291,inactive
same,Potency,CP297,inactive
same,Potency,Dd2,4.47 µM (active)
same,Potency,N140,3.98 µM (active)
same,Potency,P93_24,3.55 µM (active)
same,Potency,PC15,3.16 µM (active)
CN1Cc2c(ccc3c2OCO3)[C@@H]2[C@@H](O)Cc3cc4c(cc3[C@@H]21)OCO4,Potency,[1],199 nM (active) and 79.4 nM (active)
CC(C)N(CC[C@@](C(N)=O)(c1ccccc1)c1ccccn1)C(C)C,Potency,[2],inactive
same,Potency,AA1029,inactive
same,Potency,ATS189,inactive
same,Potency,CP191,inactive
same,Potency,CP194,inactive
same,Potency,CP217,inactive
same,Potency,CP237,inactive
same,Potency,CP250,inactive
same,Potency,CP268,inactive
same,Potency,CP291,inactive
same,Potency,CP297,inactive
same,Potency,CP325,inactive
same,Potency,Dd2,inactive
same,Potency,JCK,inactive
same,Potency,N140,inactive
same,Potency,P93_24,inactive
same,Potency,PC15,inactive
same,Potency,PC49,inactive
same,Potency,TAB109,inactive
CN[C@@H](C)[C@H]1CC[C@@H](N)[C@@H](O[C@@H]2[C@@H](O)[C@@H](O[C@H]3OC[C@@](C)(O)[C@@H](NC)[C@@H]3O)[C@H](N)C[C@@H]2N)O1 (tested in a mixture with another compound),Potency,[2],inactive
same,Potency,AA1029,inactive
same,Potency,ATS189,inactive
same,Potency,CP191,inactive
same,Potency,CP194,inactive
same,Potency,CP217,inactive
same,Potency,CP237,inactive
same,Potency,CP250,inactive
same,Potency,CP268,inactive
same,Potency,CP291,inactive
same,Potency,CP297,inactive
same,Potency,CP325,inactive
same,Potency,Dd2,inactive
same,Potency,JCK,inactive
same,Potency,N140,inactive
same,Potency,P93_24,inactive
same,Potency,PC15,inactive
same,Potency,PC49,inactive
same,Potency,TAB109,inactive
